Experiment [1] can be described thus: Primary qHTS for small molecule stabilizers of the endoplasmic reticulum resident proteome: Secreted ER Calcium Modulated Protein (SERCaMP) assay (AID 1508630). The gist of the method:
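GLuc-SERCaMP-expressing SH-SY5Y cells, pretreated 16 h with compound, are challenged with thapsigargin to empty ER calcium stores; after 4 h, coelenterazine is added directly to the medium and luminescence is imaged.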
A general note: Quantitative high-throughput screening tests each substance at several concentrations.

Experiment [2] can be described thus: A High-Content qHTS Against Drug Library for the Identification of Small Molecules that Inhibit DYT1 Early Onset Primary Dystonia-Associated Cell Pathology (AID 1645839; calls by dose curve; further: potency means the concentration at half of the fitted maximal effect). The gist of the method:
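Flp-In T-REx 293 cells with tetracycline-inducible EGFP-delE hTOR1A (WT EGFP-hTOR1A as reference), 800 cells/well; compound added with tetracycline, 48 h at 37 C. Fixed, permeabilized cells imaged; %pathology (punctate TorsinA) primary, cell count counterscreen.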

In experiment [3] the target is Cytochrome P450 2C9 (Homo sapiens) (UniProt P11712). The experiment is described as follows: Cytochrome P450 family 2 subfamily C member 9 (CYP2C9) small molecule antagonists: luciferase biochemical (cell-free) qHTS assay (AID 1645842; active means well fitted curve in the direction sought with a large enough effect in the repeat runs; an effect the other way counts as inactive or inconclusive; further: nearly all actives have a fitted effect of over 55% in size; further: potency means the concentration at half of the fitted maximal effect). The gist of the method: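 Luminescence, after 20 min with luciferin detection reagent, reflected CYP2C9 turnover during a 1 h NADPH-driven reaction at 37C. Enzyme-substrate mix contained 0.4% bovine serum albumin and was preincubated with compound 10 min at room temperature.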
Chain of Cytochrome P450 2C9 (Homo sapiens) (P11712 whole entry, looked up): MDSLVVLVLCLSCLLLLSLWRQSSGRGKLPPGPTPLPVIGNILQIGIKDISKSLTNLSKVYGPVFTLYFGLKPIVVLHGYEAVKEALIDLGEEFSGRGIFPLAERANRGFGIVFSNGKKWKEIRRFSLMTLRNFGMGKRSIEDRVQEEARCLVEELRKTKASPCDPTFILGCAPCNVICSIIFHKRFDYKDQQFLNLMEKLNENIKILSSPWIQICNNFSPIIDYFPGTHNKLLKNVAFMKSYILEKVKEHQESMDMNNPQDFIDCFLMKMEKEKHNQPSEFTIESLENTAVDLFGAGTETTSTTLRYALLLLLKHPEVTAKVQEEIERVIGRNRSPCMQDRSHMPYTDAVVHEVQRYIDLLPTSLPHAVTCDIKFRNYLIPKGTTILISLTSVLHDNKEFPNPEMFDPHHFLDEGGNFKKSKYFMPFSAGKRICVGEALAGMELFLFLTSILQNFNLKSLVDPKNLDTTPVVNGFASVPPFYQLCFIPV

Experiment [4] is described as follows: Primary qHTS for inhibitors of nuclear receptor binding SET domain protein 2 (NSD2) in an isogenic RCH-ACV NSD2 p.E1099K mutant (9B) (AID 1645876). Further: nearly all actives have a fitted effect of over 70% in size. Further: potency means the concentration at half of the fitted maximal effect.
The target in experiment [5] is Cytochrome P450 2D6 (Homo sapiens) (UniProt P10635). The experiment is described as follows: Cytochrome P450 family 2 subfamily D member 6 (CYP2D6) small molecule antagonists: luciferase biochemical (cell-free) qHTS assay (AID 1645840; active means well fitted curve in the direction sought with a large enough effect in the repeat runs; an effect the other way counts as inactive or inconclusive; further: nearly all actives have a fitted effect of over 55% in size; further: potency means the concentration at half of the fitted maximal effect). The gist of the method:
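P450-Glo luminescent screen: recombinant CYP2D6 enzyme–proluciferin substrate mix preincubated with compound 10 min at room temperature, then NADPH regeneration added for 1 h at room temperature. Detection reagent added for 20 min; luciferin light read as relative luminescence units.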

Experiment [6] deals with Cytochrome P450 3A4 (Homo sapiens) (UniProt P08684). The experiment in a line: Cytochrome P450 family 3 subfamily A member 4 (CYP3A4) small molecule antagonists: luciferase qHTS assay (AID 1645841; active means well fitted curve in the direction sought with a large enough effect in the repeat runs; an effect the other way counts as inactive or inconclusive; further: nearly all actives have a fitted effect of over 45% in size). The procedure, abridged: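 P450-Glo CYP3A4 enzyme with proluciferin substrate preincubated 10 min with compound at room temperature, then NADPH regeneration 1 h. Luciferin detection reagent added for 20 min; luminescence recorded. Ketoconazole positive control.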
Chain of Cytochrome P450 3A4 (Homo sapiens) (P08684 whole entry, looked up): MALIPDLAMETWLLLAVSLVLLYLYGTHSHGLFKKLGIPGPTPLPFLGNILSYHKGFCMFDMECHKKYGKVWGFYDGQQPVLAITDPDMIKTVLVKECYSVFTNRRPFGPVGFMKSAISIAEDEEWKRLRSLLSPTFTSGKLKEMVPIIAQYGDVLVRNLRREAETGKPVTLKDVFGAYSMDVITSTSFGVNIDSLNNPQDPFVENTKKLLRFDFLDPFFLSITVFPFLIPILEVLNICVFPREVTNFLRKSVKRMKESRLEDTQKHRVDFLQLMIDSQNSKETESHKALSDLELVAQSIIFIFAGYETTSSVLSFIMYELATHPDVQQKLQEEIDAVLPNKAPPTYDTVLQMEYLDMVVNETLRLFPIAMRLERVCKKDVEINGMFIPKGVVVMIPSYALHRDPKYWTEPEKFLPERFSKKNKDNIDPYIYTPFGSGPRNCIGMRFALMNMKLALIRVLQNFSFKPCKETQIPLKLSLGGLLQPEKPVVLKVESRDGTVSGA

Drawing on PubChem BioAssay (NCATS), this text covers Potency for 35 compounds.

Results filed as inconclusive are left out. Activity calls are given as the source filed them. Unless noted, the call rests on the fitted dose curve; in most records, active means well fitted curve in the direction sought with a large enough effect; inconclusive means small, poorly fitted or top-dose-only effect, or another doubt; inactive means no such curve, though single readings can be large; an effect the other way counts as inactive or inconclusive.

Chain of Cytochrome P450 2D6 (Homo sapiens) (P10635 whole entry, looked up): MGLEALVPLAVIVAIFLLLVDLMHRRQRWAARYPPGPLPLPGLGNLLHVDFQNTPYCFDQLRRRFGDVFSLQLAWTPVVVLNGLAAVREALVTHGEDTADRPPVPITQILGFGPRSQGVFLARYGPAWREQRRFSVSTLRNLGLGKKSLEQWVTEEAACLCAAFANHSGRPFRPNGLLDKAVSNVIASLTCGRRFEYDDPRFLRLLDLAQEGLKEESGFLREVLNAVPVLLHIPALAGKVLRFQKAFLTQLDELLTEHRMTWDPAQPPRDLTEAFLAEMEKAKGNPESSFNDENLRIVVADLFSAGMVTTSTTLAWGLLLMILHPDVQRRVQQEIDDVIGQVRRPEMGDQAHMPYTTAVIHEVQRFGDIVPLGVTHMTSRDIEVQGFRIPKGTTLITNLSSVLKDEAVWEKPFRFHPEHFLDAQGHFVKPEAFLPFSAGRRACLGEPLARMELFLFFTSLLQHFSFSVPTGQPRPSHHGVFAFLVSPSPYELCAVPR

On to `O=C(O)Cc1ccc(OCCNC[C@H](O)c2ccccc2)cc1`, for which the Potency result in experiment [1], in experiment [2] and in experiment [3] was “inactive” throughout.
In the case of `CC(=O)OC/C=C(C)/C=C/C=C(C)/C=C/C1=C(C)CCCC1(C)C`, the Potency result in experiment [1] and in experiment [2] was “inactive” each time. For the same compound, the Potency in experiment [3] is 15.5 µM (active).
Turning to `CC[N+](CC)(CC)CCOC(=O)C(C1CCCC1)C1CCCC1`, the Potency result in experiment [1], in experiment [2] and in experiment [3] was “inactive” in each case. Further, the Potency in experiment [4] was 21.1 µM (active).
Turning to `CC1(C)O[C@@H]2C[C@H]3[C@@H]4CCC5=CC(=O)C=C[C@]5(C)[C@@]4(F)[C@@H](O)C[C@]3(C)[C@]2(C(=O)CO)O1`, the Potency entry in experiment [1], in experiment [2] and in experiment [3] was “inactive” each time.
Consider `C[C@H](CN1CCCC1)C(=O)c1ccc(C(F)(F)F)cc1`, for which the Potency result in experiment [1], in experiment [2] and in experiment [3] was “inactive” each time. Besides, the Potency in experiment [4] was 11.9 µM (active).
As for `CN=C(N)NC(=O)Nc1c(C)cccc1C`, the Potency entry in experiment [1], in experiment [2], in experiment [3] and in experiment [4] was “inactive” throughout.
Take `CC(C)Cc1ccc(C(C)C(=O)OCc2ccccn2)cc1` (configuration not stated): the Potency result in experiment [1], in experiment [2] and in experiment [4] was “inactive” in each case. Further, in experiment [3], the Potency is 9.77 µM (active).
For `CCOC(=O)NNc1nncc2ccccc12`, the Potency entry in experiment [1], in experiment [2], in experiment [3] and in experiment [4] was “inactive” throughout.
Turning to `CCc1cc2cc(OC)c(OC)cc2c(Cc2ccccc2)n1`, the Potency result in experiment [1] and in experiment [2] was “inactive” each time. Besides, the values for the Potency in experiment [3] and in experiment [4] were 15.5 µM (active) and 23.7 µM (active), respectively.
On to `CN(C)CCN(Cc1ccsc1)c1ccccn1`, for which the Potency entry in experiment [1], in experiment [2], in experiment [3] and in experiment [4] was “inactive” throughout.
As for `CC(=O)[C@@]1(O)CC[C@H]2[C@@H]3C[C@H](C)C4=CC(=O)CC[C@]4(C)[C@H]3CC[C@@]21C`, the Potency entry in experiment [1], in experiment [2] and in experiment [5] was “inactive” in each case. Besides, the Potency in experiment [4] was 23.7 µM (active).
Take `NC(=O)C1(N2CCCCC2)CCN(CCCN2c3ccccc3CCc3ccc(Cl)cc32)CC1`: the Potency entry in experiment [1] is “inactive”. In addition, the Potency in experiment [2] is 3.98 µM (active); in experiment [3] it was 4.9 µM (active); in experiment [4] it was 9.44 µM (active).
Taken in the same sequence, the figures for `Nc1ccc(C(=O)N2CC3CC(CN(Cc4ccccc4)C3)C2)cc1` were “inactive”, “inactive”, “inactive” and “inactive”.
As for `Cc1cc(CCCOc2c(C)cc(-c3noc(C(F)(F)F)n3)cc2C)on1`, the Potency result in experiment [1] and in experiment [2] was “inactive” in each case. In addition, the Potency in experiment [3] is 19.5 µM (active).
Consider `CCCc1ccc(OCC(=O)N2CCN(C(=O)COc3ccc(CCC)cc3OC)CC2)c(OC)c1`, for which the Potency entry in experiment [1], in experiment [5] and in experiment [4] was “inactive” throughout. In experiment [2], the Potency is 11.2 µM (active).
As to `Cc1cccc(N(C)C(=S)Oc2ccc3c(c2)C2CCC3C2)c1` (configuration not stated), the Potency entry in experiment [1], in experiment [2] and in experiment [4] was “inactive” throughout. Besides, the Potency in experiment [3] was 7.76 µM (active).
As to `COc1ccc(CCC(C)=O)cc1`, the Potency result in experiment [1], in experiment [2], in experiment [3] and in experiment [4] was “inactive” in each case.
On to `CN1[C@@H]2CC[C@H]1CC(NC(=O)n1c(=O)[nH]c3ccccc31)C2` (some centres not stated), for which the Potency entry in experiment [1], in experiment [2], in experiment [3] and in experiment [4] was “inactive” throughout.
As for `[O-][n+]1cccc(/C(Cl)=N/OC[C@@H](O)CN2CCCCC2)c1`, the Potency entry in experiment [1], in experiment [2], in experiment [3] and in experiment [4] was “inactive” throughout.
On to `CC(=O)OCC[N+](C)(C)C`, for which the Potency entry in experiment [1], in experiment [2], in experiment [3] and in experiment [4] was “inactive” each time.
Take `CCCCCCCC(=O)[O-].CCCCCCCC(=O)[O-].[Zn+2]`: the Potency result in experiment [1], in experiment [2], in experiment [3] and in experiment [4] was “inactive” each time.
For `OCc1cccnc1`, the Potency entry in experiment [1], in experiment [2], in experiment [6], in experiment [3] and in experiment [4] was “inactive” each time.
In the case of `CCN1CCN(c2cc(-c3ccc(F)cc3)c3c(n2)CCCCCC3)CC1`, the Potency entry in experiment [1], in experiment [2], in experiment [3] and in experiment [4] was “inactive” each time.
In the case of `O=C(O)/C=C(\CC(=O)O)C(=O)O`, the Potency result in experiment [1], in experiment [2] and in experiment [3] was “inactive” throughout.
For the compound `O=C(CCCCCCCCC#CI)Oc1ccccc1`, the Potency result in experiment [1] and in experiment [2] was “inactive” throughout. In addition, the Potency in experiment [3] was 16.2 µM (active).
With `Nc1c[n+](N2CCOCC2)no1`, the Potency result in experiment [1], in experiment [2], in experiment [5] and in experiment [4] was “inactive” throughout.
Take `OC1(c2ccc(Cl)cc2)CCNCC1`: the Potency entry in experiment [1], in experiment [2] and in experiment [4] was “inactive” each time. Moreover, the Potency in experiment [5] is 15.5 µM (active).
As for `O=C1CCCc2c(O)cccc21`, the Potency entry in experiment [1], in experiment [2], in experiment [3] and in experiment [4] was “inactive” in each case.
On to `CCOC(=O)N1CCC(n2c(=O)[nH]c3cc(Cl)ccc32)CC1`, for which the Potency entry in experiment [1] and in experiment [2] was “inactive” each time. Further, in experiment [3], the Potency was 11 µM (active).
Consider `CC(CCc1ccc2c(c1)OCO2)NN` (configuration not stated), for which the Potency result in experiment [1], in experiment [2] and in experiment [4] was “inactive” in each case. Besides, the Potency in experiment [3] is 15.5 µM (active).
With `CC1(C)OC(=O)Nc2ccc(Br)cc21`, the Potency entry in experiment [1], in experiment [2], in experiment [3] and in experiment [4] was “inactive” each time.
In the case of `Nc1nc2ccccc2n1Cc1ccc(F)cc1`, the Potency entry in experiment [1], in experiment [2] and in experiment [3] was “inactive” in each case.
For the compound `OCCc1ccccc1`, the Potency result in experiment [1], in experiment [2], in experiment [3] and in experiment [4] was “inactive” throughout.
For the compound `Cc1c(F)cc2c(=O)c(C(=O)O)cn3c2c1CCC3C` (configuration not stated), the Potency result in experiment [1], in experiment [2], in experiment [3] and in experiment [4] was “inactive” throughout.
Take `CCC(=O)O[C@]1(C(=O)COC)[C@@H](C)C[C@H]2[C@@H]3CCC4=CC(=O)C=C[C@]4(C)C3(F)[C@@H](O)C[C@@]21C` (some centres not stated): the Potency result in experiment [1] and in experiment [2] was “inactive” each time. The Potency in experiment [3] is 24.5 µM (active).
